Experimental data as given in PubChem BioAssay (EPA / NIEHS).
“And” between values parts separate entries of the source, which are not always exact repeats. Equal values may be shown once. Inconclusive results are not listed. More than one record can exist for a structure, and the calls need not agree. The source made the active and inactive calls. The calls were made as follows, unless noted: active = hit-call score of the fitted dose curve at least 0.9, where 1 is the maximum; inactive = score below 0.9.

What was measured:
[1] = APR_HepG2_CellCycleArrest_1hr: Apredica 1-hour HepG2 Assay for Cell Cycle Arrest (AID 2282666); conditions: high-content imaging, actives raise or lower the signal
Summary of the method: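 Cell cycle arrest scored from nuclear DNA content (Hoechst 33342) using high-content imaging of fixed HepG2 cells after 1 h treatment across 0.39–200 uM, in duplicate. Gain or loss fitted relative to 0.5% DMSO.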

[2] = ACEA_ER_80hr: ACEA Biosciences xCELLigence Real-Time Cell Analysis on Estrogen Receptor Agonism for Proliferation (AID 2282667; active = hit-call score of the fitted dose curve at least 0.9, where 1 is the maximum); conditions: T47D proliferation, impedance (xCELLigence), 80 h
Summary of the method: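 T-47D cells monitored by electrical impedance (xCELLigence) with compound present throughout; 80 h timepoint, positive-direction fitting versus DMSO. Eight-point 1:4 dilutions from 100 uM final, duplicate plates.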

[3] = APR_HepG2_CellLoss_1hr: Apredica 1-hour HepG2 Assay for Cell Loss (AID 2282668); conditions: high-content imaging;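 also: curves fitted both ways against DMSO so gain or loss of cells counts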
Summary of the method: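 Cell number comes from high-content imaging of Hoechst-labelled nuclei in fixed HepG2 cells. Cells were exposed for 1 h to ten concentrations from 0.39 to 200 uM in 0.5% DMSO. Gain or loss was fitted against DMSO controls.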

[4] = APR_HepG2_NuclearSize_1hr: Apredica 1-hour HepG2 Assay for Nuclear Size (AID 2282670); conditions: high-content imaging, actives raise or lower the signal
Summary of the method: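 Nuclear size measured by high-content imaging of Hoechst 33342 nuclear stain after formaldehyde fixation; human HepG2 line exposed 1 hr to compounds at 0.39–200 uM in 0.5% DMSO, with bidirectional curve fitting relative to DMSO.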

[5] = APR_HepG2_p53Act_1hr: Apredica 1-hour HepG2 Assay for p53 Activation (AID 2282671); conditions: high-content imaging, actives raise or lower the signal
Summary of the method: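 After 1 h exposure (0.39–200 uM, 0.5% DMSO final, duplicates), fixed HepG2 cells were labelled with anti-p53 antibody plus Hoechst nuclear stain. Fluorescence quantified by automated 20x imaging; changes fitted in both directions against DMSO.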

[6] = APR_HepG2_MitoticArrest_1hr: Apredica 1-hour HepG2 Assay for Mitotic Arrest (AID 2282672); conditions: high-content imaging, actives raise or lower the signal
Summary of the method: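 Ten-point concentration series (0.39 to 200 uM, duplicates, 0.5% v/v DMSO) applied to human HepG2 liver cells for 1 hr. High-content imaging of phospho-histone H3 and Hoechst-stained nuclei after fixation and permeabilization; DMSO-normalised bidirectional fit.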

[7] = APR_HepG2_P-H2AX_1hr: Apredica 1-hour HepG2 Assay for H2AX Phosphorylation (AID 2282673); conditions: high-content imaging, actives raise or lower the signal
Summary of the method: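 Phospho-H2A.x immunofluorescence (1:200, FITC secondary) plus Hoechst nuclear stain, quantified by high-content imaging in HepG2 after 1 hr compound exposure. Ten concentrations, 0.39 to 200 uM, in duplicate with 0.5% DMSO; fit both directions against DMSO.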

[8] = APR_HepG2_MitoMembPot_1hr: Apredica 1-hour HepG2 Assay for Mitochondrial Membrane Potential (AID 2282675); conditions: imaging, actives raise or lower the signal
Summary of the method: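 Mitochondrial membrane potential read as MitoTracker Red CMXRos intensity by automated imaging of fixed HepG2 cells. Dye at 250 nM for 30 min pre-fixation; compounds 0.39 to 200 uM for 1 hour, duplicate wells, 0.5% DMSO.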

[9] = APR_HepG2_MicrotubuleCSK_1hr: Apredica 1-hour HepG2 Assay for Microtubule CSK Stabilty (AID 2282669); conditions: HepG2 microtubule cytoskeleton imaging, actives raise or lower the signal
Summary of the method: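 Alpha-tubulin immunofluorescence, imaged by automated high-content microscopy with Hoechst nuclear segmentation, measured cytoskeletal change after 1 h dosing of HepG2 at 0.39–200 uM in 0.5% DMSO. Activity fitted in both directions relative to DMSO.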

[10] = APR_HepG2_MitoMass_1hr: Apredica 1-hour HepG2 Assay for Mitochondrial Mass (AID 2282674); conditions: high-content imaging, actives raise or lower the signal
Summary of the method: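 Mitochondrial mass is taken from MitoTracker Red CMXRos (250 nM, 30 min, pre-fixation) fluorescence imaged at 20x in HepG2 cells. Exposure lasted 1 hr across ten concentrations, 0.39 to 200 uM, 0.5% DMSO; DMSO baseline, bidirectional fitting.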

Measured: AC50

CCCC1COC(Cn2cncn2)(c2ccc(Cl)cc2Cl)O1 (configuration not stated)
inactive: [1] | [2] | [3] | [4] | [5] | [6] | [7] | [8]

CCCCC(CC)COC(=O)c1ccccc1C(=O)OCC(CC)CCCC (configuration not stated)
inactive: [1] | [2] | [3] | [9] | [4] | [5] | [6] | [7] | [10] | [8]

Cc1c(F)c(F)c(COC(=O)C2C(/C=C(\Cl)C(F)(F)F)C2(C)C)c(F)c1F (configuration not stated)
inactive: [1] | [2] | [3] | [4] | [5] | [7] | [8]

COc1nc(C)nc(NC(=O)NS(=O)(=O)c2ccccc2Cl)n1
inactive: [1] | [3] | [4] | [5] | [7] | [8]

COc1cnc(OC)n2nc(NS(=O)(=O)c3c(OCC(F)F)cccc3C(F)(F)F)nc12
inactive: [1] | [2] | [3] | [4] | [5] | [7] | [10] | [8]

COC(=O)c1ccccc1C(=O)OC
inactive: [1] | [2] | [3] | [4] | [5] | [7] | [8]

CN(C)C(=S)SSC(=S)N(C)C
active: [2] 2.06 µM
inactive: [1] | [3] | [4] | [5] | [7] | [8]

COc1nc(C)nc(NC(=O)NS(=O)(=O)c2ccccc2CCC(F)(F)F)n1
inactive: [1] | [3] | [9] | [4] | [5] | [7] | [8]

CON(C)C(=O)Nc1ccc(Cl)c(Cl)c1
inactive: [1] | [2] | [3] | [4] | [5] | [7] | [8]

CCCCNC(=O)OCC#CI
inactive: [1] | [4] | [5] | [7] | [8]
active: [3] 100 µM and 129 µM | [5] 54.5 µM

COC(=O)C(C)Oc1ccc(Oc2ccc(Cl)cc2Cl)cc1 (configuration not stated)
inactive: [1] | [3] | [4] | [5] | [6] | [7] | [8]

C#CCOS(=O)OC1CCCCC1Oc1ccc(C(C)(C)C)cc1 (configuration not stated)
inactive: [1] | [3] | [4] | [5] | [7]
active: [2] 0.355 µM | [8] 82.3 µM

N#CC(CCc1ccc(Cl)cc1)(Cn1cncn1)c1ccccc1 (configuration not stated)
inactive: [1] | [2] | [3] | [4] | [5] | [7] | [8]

COC(=O)C=C(C)OP(=O)(OC)OC
inactive: [1] | [2] | [3] | [4] | [5] | [7] | [8]
